Source: PubChem
FH mod = Identification of activators of human fumarate hydratase by quantitative high-throughput screening; FH coupled MDH/diaphorase resazurin fluorescence, 15 min; 0.22% of 54,000 active; Potency, µM (series often up to 79.9 µM), inactives show top-dose activity change, negative = inhibition, hits mostly inhibitors; AID 1347055, 2019; further: potency means the concentration at half of the fitted maximal effect; on the % scale 0 is the no-effect control and ±100 the full control effect; the screen sought activators but most active calls are inhibition curves; nearly all actives have a fitted effect of over 45% in size
GPR32 ag = agonists of human resolvin D1 receptor DRV1 (GPR32); O75388; AID 1346428; 2.5% of 48,000 active; activation, % at 76.9 µM; CHO-K1 GPR32 beta-arrestin PathHunter luminescence, 90 min; zero percent set by DMSO-only wells;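 active means activation of at least 60% and not above a set upper limit, about 1 call in 100 departs from these limits; inconclusive means activation of 40% to 60%, or above that upper limit; inactive means activation under 40%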; further: 0% is about no effect
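Agonism was scored as beta-arrestin recruitment to ProLink-fused GPR32 in stably transfected CHO-K1 cells, giving a chemiluminescent beta-Gal signal; compounds were incubated 90 min at 37 °C.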
NTMT1 inh = NTMT1 methyltransferase inhibition; Potency, µM (titrated, usually from 114 µM), inactives show at the highest dose activity change, negative = inhibition, hits mostly inhibitors; Q9BV86; NTMT1 MTase-Glo SAH luminescence, purified enzyme; AID 1645870; 2.5% of 59,000 active;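 further: potency means the concentration at half of the fitted maximal effect; plate controls were DMSO vehicle for no effect and no enzyme for full effect; nearly all actives have a fitted effect of over 65% in size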
HTT promoter inh = HTT promoter inhibition | HEK293 HTT promoter firefly luciferase reporter, 24 h | Potency, µM (top dose mostly 57.5 µM), for the others: at the highest dose activity change, negative = inhibition, usual class: inhibitors | 0.93% of 48,000 active | AID 1508623; further: potency means the concentration at half of the fitted maximal effect; nearly all actives have a fitted effect of over 50% in size
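HEK293 Fluc reporter, 2,500 cells/well, 24 h pre-culture; cpds up to 57.5 uM final, 24 h 37 degrees C; Dual-Glo, 10 min RT; normalized vehicle = 0%, zero RLU = -100%.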
HTT-AS promoter = activators of huntingtin-antisense promoter activity | Potency, µM (doses to about 57.5 µM), for the others: top-dose activity change, positive = activation, actives largely listed as activators | 0.24% of 48,000 active | HEK293 HTT-AS promoter firefly luciferase reporter, 24 h; response scale: percent change from vehicle, -100% = no light; further: potency means the concentration at half of the fitted maximal effect; nearly all actives have a fitted effect of over 55% in size
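Firefly luciferase readout (Dual-Glo, 10 min RT) after 24 h, 37 °C compound exposure (final up to 57.5 uM) of HEK293 reporter cells cultured 24 h beforehand; PTC124 at 50 uM final as control inhibitor; activity scaled vehicle 0%, zero RLU -100%.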
Sfp PPTase inh = Sfp PPTase inhibition, chemistry optimization. shares compounds with NTMT1 inh. purified Sfp PPTase enzyme activity, qHTS. Potency, µM (titrated, usually from 114 µM), for inactives: top-dose activity change, negative = inhibition, actives largely listed as inhibitors. 78% of 230 active
Bsub HM489 growth = reduces growth of B. subtilis HM489 strain | Potency, µM (top dose mostly 114 µM), for the others: at the highest dose activity change, negative = inhibition, usual class: inhibitors | shares compounds with NTMT1 inh | AID 540353 | 50% of 220 active | B. subtilis HM489 (acpS-) growth, BacTiter-Glo, 5 h
Sfp PPTase gel = inhibits B. subtilis Sfp PPTase in gel assay; purified Sfp PPTase, gel-based product detection; shares compounds with NTMT1 inh; Potency, µM (series often up to 250 µM), for the others: at the top dose activity change, negative = inhibition, usual class: inhibitors; AID 540355; 54% of 220 active
Sfp gel = inhibits B. subtilis Sfp PPTase in gel-based assay; shares compounds with NTMT1 inh; purified Sfp PPTase, gel-based product detection; Potency, µM (highest dose often 250 µM), for the others: at the highest dose activity change, negative = inhibition, usual class: inhibitors; 90% of 45 active; AID 602362
Sfp SAR2 = Sfp phosphopantetheinyl transferase inhibition, SAR round 2; shares compounds with NTMT1 inh; purified Sfp enzyme, PPTase activity, qHTS; Potency, µM (titrated, usually from 57.1 µM), for inactives: top-dose activity change, negative = inhibition, most hits filed as inhibitors; 87% of 230 active; AID 602370
hGST A1-1 inh = inhibits hGST A1-1 in Sfp inhibitor counter-screen; shares compounds with NTMT1 inh; hGST A1-1 enzyme activity counter-screen, qHTS; Potency, µM (doses to about 114 µM), without a hit: top-dose activity change, negative = inhibition, usual class: inhibitors; 55 tested, under 10 active; AID 602391
HSD17B4 inh = inhibits human HSD17B4, off-target for HPGD inhibitors; Potency, µM (doses to about 57.1 µM), for inactives: top-dose activity change, negative = inhibition, actives largely listed as inhibitors; AID 743187; shares compounds with NTMT1 inh; purified HSD17B4, estradiol/NAD+, NADH fluorescence; 10% of 230 active
ALDH1A1 inh = inhibits human ALDH1A1, off-target for HPGD inhibitors. shares compounds with NTMT1 inh. recombinant ALDH1A1, NADH fluorescence, propionaldehyde/NAD+. Potency, µM (doses to about 57.1 µM), for inactives: top-dose activity change, negative = inhibition, most hits filed as inhibitors. 93% of 230 active. AID 743195
Target sequence (P00352 whole entry, looked up): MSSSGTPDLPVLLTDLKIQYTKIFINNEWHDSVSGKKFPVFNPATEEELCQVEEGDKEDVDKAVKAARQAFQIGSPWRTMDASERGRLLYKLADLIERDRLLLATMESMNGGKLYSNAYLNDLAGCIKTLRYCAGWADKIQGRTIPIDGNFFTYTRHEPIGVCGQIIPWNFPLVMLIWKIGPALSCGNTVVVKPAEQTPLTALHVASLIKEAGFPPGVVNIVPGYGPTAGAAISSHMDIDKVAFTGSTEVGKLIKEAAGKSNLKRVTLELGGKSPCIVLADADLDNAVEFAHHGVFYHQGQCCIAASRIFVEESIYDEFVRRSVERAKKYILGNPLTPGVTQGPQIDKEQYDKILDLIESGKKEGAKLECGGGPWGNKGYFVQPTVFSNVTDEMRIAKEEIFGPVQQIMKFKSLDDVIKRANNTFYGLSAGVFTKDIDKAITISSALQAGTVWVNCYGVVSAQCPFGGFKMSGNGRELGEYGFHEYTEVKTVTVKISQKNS
NNMT inh = human NNMT inhibition, NTMT1 counter-screen | shares compounds with NTMT1 inh | NNMT MTase-Glo luminescence, SAH detection | Potency, µM (titrated, usually from 57.1 µM), inactives show at the top dose activity, negative = inhibition, most hits filed as inhibitors | 10% of 120 active
An asterisk follows results filed as active; ! = not active in a repeat; [ ] = dose if it differs, or a comment. Shown are actives, neighbours in structure and some others; about 4.7% of the full set was active somewhere. Unless noted, the call rests on the fitted dose curve; in most records, active means well fitted curve in the direction sought with a large enough effect; inconclusive means small, poorly fitted or top-dose-only effect, or another doubt; inactive means no such curve, though single readings can be large; an effect the other way counts as inactive or inconclusive.

For CCc1nc2sc3c(N4CCC(C)CC4)ncnc3c2c2c1CCCC2 the results were GPR32 ag 0.
`CCCOc1ccc(-c2nonc2NC(=O)c2oc3ccc(Cl)cc3c2C)cc1OCCC` gave FH mod 6%, GPR32 ag -2, NTMT1 inh 42%, HTT promoter inh -12% and HTT-AS promoter 8%.
For Cc1ccnc(NC(=S)N2CCCN(c3cccc(C(F)(F)F)c3)CC2)c1 the results were NTMT1 inh inconclusive, Sfp PPTase inh 4.7µM*, Bsub HM489 growth 7.4µM*, Sfp PPTase gel 1.3µM*, Sfp gel 1.9µM*, Sfp SAR2 1.6µM*, hGST A1-1 inh inconclusive, HSD17B4 inh -9% and ALDH1A1 inh 1.7µM*.
Cc1cccc(Nc2nc(-c3ccncc3)cs2)c1 was read as FH mod -2%, NTMT1 inh 2.5µM*, HTT promoter inh -6%, HTT-AS promoter inconclusive and NNMT inh 8.9µM*.
Screening Cc1cc(C)nc(NC(=S)N2CCN(c3cncs3)CC2)c1 returned NTMT1 inh inconclusive, Sfp PPTase inh 7.4µM*, Bsub HM489 growth 25%, Sfp PPTase gel 16µM*, Sfp SAR2 4.6µM*, HSD17B4 inh -18% and ALDH1A1 inh 24µM*.
COc1cccc(NC(=S)N2CCN(c3ncc(C(F)(F)F)cc3Cl)CC2)n1 was read as NTMT1 inh inconclusive, Sfp PPTase inh inconclusive, Bsub HM489 growth 12%, Sfp PPTase gel 5%, Sfp SAR2 4.6µM*, HSD17B4 inh -13% and ALDH1A1 inh 1.1µM*.
Screening CCNc1nc(Nc2cc(F)c(C(=O)N3CCOCC3)cc2OC)ncc1C(F)(F)F returned FH mod 6% and NTMT1 inh 4%[57.5 µM].
`Cc1ccccc1NC(=O)CSc1nc(-c2ccco2)nc2cc(=O)[nH]n12` gave GPR32 ag -3.
COc1cccc(OCCCN)c1-c1cc(Nc2cnc(C#N)cn2)n[nH]1 was read as FH mod 4%, NTMT1 inh 8.9µM* and NNMT inh -11%.
Screening C=CC(C)(/C=C/c1ccc(O)cc1)CCC=C(C)C (centres undefined) returned FH mod inconclusive and NTMT1 inh -14%.
COc1cc2c(Oc3ccc(NC(=O)C4(C(=O)Nc5ccc(F)cc5)CC4)cc3F)ccnc2cc1OCCCN1CCOCC1 was read as FH mod inconclusive, NTMT1 inh -18%, HTT promoter inh inconclusive and HTT-AS promoter -41%.
`Cc1ccnc(C(=S)N2CCN(c3cccc(C(F)(F)F)c3)CC2)c1` gave NTMT1 inh -2%, Sfp PPTase inh inconclusive, Bsub HM489 growth inconclusive, Sfp PPTase gel 6%, Sfp SAR2 inconclusive, HSD17B4 inh -7% and ALDH1A1 inh 17µM*.
`CN(C)c1ccc2nc(NC(=S)N3CCN(c4cccc(C(F)(F)F)c4)CC3)sc2c1` gave NTMT1 inh 13%[57.5 µM], Sfp PPTase inh inconclusive, Bsub HM489 growth inconclusive, Sfp PPTase gel 20µM*, Sfp SAR2 10µM*, HSD17B4 inh inconclusive and ALDH1A1 inh 9.6µM*.
Screening COc1cc2ncnc(Nc3cccc(I)c3)c2cc1OC returned FH mod -4%, NTMT1 inh 22µM* and NNMT inh inconclusive.
For Cc1cc(C)nc(NC(=S)N2CCN(C3=Nc4ccccc4Oc4ccccc43)CC2)c1 the results were NTMT1 inh 50µM*, Sfp PPTase inh 3.3µM*, Bsub HM489 growth inconclusive, Sfp PPTase gel inconclusive, Sfp SAR2 5.1µM*, HSD17B4 inh -17% and ALDH1A1 inh 24µM*.
Screening O=C(NCCn1cc(SCc2cccc(F)c2)c2ccccc21)c1cccc(C(F)(F)F)c1 returned FH mod -34%, GPR32 ag 24, NTMT1 inh -7%, HTT promoter inh inconclusive and HTT-AS promoter -49%.
